The text below walks through data of PubChem BioAssay AID1778 (Sanford-Burnham Center for Chemical Genomics, 2009).

Out of some 290,000 compounds screened, about 260 (0.09%) were called active. The full list was thinned out, with actives kept by preference. Potency and affinity values are given separately. Unmarked numbers belong to inactive results. Rule as the data show it: active = inhibition above about 50%; inactive = the rest.

Kappa-type opioid receptor (Homo sapiens), sequence (P41145 whole entry, looked up): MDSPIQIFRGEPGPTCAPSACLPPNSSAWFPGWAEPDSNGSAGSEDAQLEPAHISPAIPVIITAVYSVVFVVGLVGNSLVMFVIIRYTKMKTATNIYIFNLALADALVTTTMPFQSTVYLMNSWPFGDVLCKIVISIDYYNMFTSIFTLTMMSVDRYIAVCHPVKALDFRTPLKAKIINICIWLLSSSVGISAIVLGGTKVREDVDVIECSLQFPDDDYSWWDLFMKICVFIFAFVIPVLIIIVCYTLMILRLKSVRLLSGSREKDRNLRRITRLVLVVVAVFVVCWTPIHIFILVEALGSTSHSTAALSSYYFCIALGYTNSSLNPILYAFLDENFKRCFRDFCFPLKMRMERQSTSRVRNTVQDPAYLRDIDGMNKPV

The assay concerns the target Kappa-type opioid receptor (Homo sapiens) (UniProt P41145). Put plainly: KOR antagonists, beta-arrestin recruitment, cell-based, luminescence, uHTS (AID 1778). The conditions noted are these: antagonist mode, stronger effect = higher value; at 10 µM unless noted.
`CC(=O)OCCNc1cc(SC(C)C)c2nonc2c1[N+](=O)[O-]`: the inhibition is -32.5%.

In the case of `O=[N+]([O-])c1cc(CN2CCN(c3ccccc3)CC2)c(O)c2ncccc12`, the inhibition was 12% [at 20 µM].

In the case of `O=C1CSC(c2ccccc2Br)N1c1ccc(Cl)cn1` (stereo unspecified), the inhibition was 2.8%.

As for `C/C(=C\c1ccc(F)cc1)C(=O)c1c(C)cc(C)[nH]c1=O`, the inhibition is 5.1%.

Regarding `COc1ccc(NC(=O)CSc2nnnn2-c2ccc(OC)cc2)cc1`, the inhibition was -1.3%.

On to `COC(=O)c1cc(C(=O)NCC2CCCCC2)cc([N+](=O)[O-])c1`, for which the inhibition was 7.5%.

On to `O=C(N/N=C/c1ccccn1)c1ccccc1`, for which the inhibition is 30.7%.

Turning to `COc1ccc(N2C(=S)NC3N2C(=S)NC3(C)c2ccccc2)cc1` (stereo unspecified), the inhibition is -26.3%.

On to `CC(C)(C)C1CCC(=NNC(=S)Nc2cccnc2)CC1` (stereo unspecified), for which the inhibition is 11.2%.

As to `CCCc1nc2sc3c(=O)[nH]cnc3c2c2c1CCCC2`, the inhibition was -21.3%.

Regarding `COc1ccc(CCN2C(=O)C(Oc3ccccc3C)C2c2ccc3c(c2)OCO3)cc1` (stereo unspecified), the inhibition is -11%.

With `O=C(NC1CC2CCCC(C1)N2Cc1ccccc1)c1ccc([N+](=O)[O-])cc1` (stereo unspecified), the inhibition is 29.6% [at 20 µM].

As to `Cc1ccc(N(C(=O)CNC(=O)c2ccco2)C(C(=O)NCC2CCCO2)c2ccccc2)cc1` (stereo unspecified), the inhibition is -12.5%.

In the case of `Cc1c(N=c2scc(-c3ccccc3)n2C)c(=O)n(-c2ccccc2)n1C`, the inhibition was 16.6%.

Take `O=C(c1ccc(-c2ccccc2)cc1)c1ccc([N+](=O)[O-])cc1`: the inhibition is -69.2%.

As to `C=CCNC(=S)N/N=C(\C)c1cccc(OC)c1`, the inhibition is 26.1%.

For `CCCC(=O)OCCNc1cc(SCCC(=O)OC)c2nonc2c1[N+](=O)[O-]`, the inhibition is -12.2%.

As to `O=C(N/N=C(\c1ccccc1)c1cccnc1)c1ccc(O)cc1`, the inhibition was 28.3%.

With `COc1cc2c(cc1OC)CN(C(=O)CCNS(=O)(=O)c1ccccc1F)CC2`, the inhibition was 5.3%.

On to `Clc1cc2cccnc2c2ccccc12`, for which the inhibition was 1.4%.

In the case of `Cc1cc(NCc2ccccn2)n2c(nc3ccccc32)c1C#N`, the inhibition is 18.9% [at 20 µM].

In the case of `CCOC(=O)c1cnn(-c2nc(SC)nc3sc4c(c23)CCCC4)c1N`, the inhibition was 5.6%.

With `Cc1ccc(S(=O)(=O)N(Cc2cc3ccc(C)cc3[nH]c2=O)c2ccccc2)cc1`, the inhibition was 17.5%.

Consider `O=C1c2ccccc2C(=O)N1c1ncc(Cc2ccc(Cl)cc2)s1`, for which the inhibition is -50.6%.

Turning to `O=C1C(Oc2ccccc2)C(c2ccc3c(c2)OCO3)N1CCc1ccc(F)cc1` (stereo unspecified), the inhibition is 64% (active).

`CC(=O)NC(=S)Nc1cccc([N+](=O)[O-])c1`: the inhibition is 30.8%.

Take `COc1ccc(N2CCN(C(=O)c3cc4c(=O)n(Cc5ccccc5)ccc4nc3C)CC2)cc1`: the inhibition was -13.1%.

Turning to `O=C1CC[C@@H](CN(Cc2ccccn2)Cc2nc(-c3ccc(C(F)(F)F)cc3)no2)N1`, the inhibition is 3.4% [at 20 µM].

Take `O=C1CC(C2CCCO2)C(=O)N1c1ccc(Cl)c(Cl)c1` (stereo unspecified): the inhibition is -15.9% [at 20 µM].

Take `O=C(NCc1ccccc1)c1c(Cl)nc(Cl)c(Cl)c1Cl`: the inhibition is 58.5% (active).

Consider `O=C(Cn1cnc2c(cnn2-c2ccccc2)c1=O)N1CCCc2ccccc21`, for which the inhibition was -16.3%.

For `CN1CCN(C(=O)c2ccc(COc3ccc(Cl)cc3Cl)cc2)CC1`, the inhibition was -29.5%.

For `CC(C)C(C(=O)NC(C)(C)C)N1C(=O)c2ccccc2C1=O` (stereo unspecified), the inhibition was -6.7%.

`CSc1sc2ccccc2[n+]1CCCS(=O)(=O)[O-]`: the inhibition is 21.2%.

As for `Nc1nc2sc3c(c2c(=O)s1)CCCC3`, the inhibition is -49.8%.

Turning to `COc1ccc(N=Nc2nc(-c3ccccc3)c(-c3ccccc3)[nH]2)cc1`, the inhibition is 28.4%.

`Cc1ccc(S(=O)(=O)NN)c(C)c1N1CCCC1=O`: the inhibition is 24.2%.

As for `O=S(=O)(c1cccc2cccnc12)N1CCCCC1`, the inhibition was 2.6%.

In the case of `COC(=O)c1c(NC(=O)/C=C/C(=O)O)sc(Cc2ccccc2)c1C`, the inhibition is 14.3%.

Consider `COc1cccc(C(=O)Nc2nnc(-c3cccs3)o2)c1`, for which the inhibition is -17.8%.

Take `CC(C)NC(=S)n1cc(C(=O)c2cc(Cl)cc(Cl)c2O)cn1`: the inhibition was -10%.

Turning to `CCCN1C2CCCC1CC(NC(=O)c1ccc(F)cc1)C2` (stereo unspecified), the inhibition is 22.4%.

`COc1ccc(-c2nnc(NC(=O)c3ccc4c(c3)OCCO4)o2)cc1`: the inhibition is 29.6%.

On to `CC1CN(C(=S)SCC(=O)c2ccc(Cl)cc2)CC(C)O1` (stereo unspecified), for which the inhibition was 21.8%.

In the case of `CN(C)S(=O)(=O)c1cccc(N=C2SCCN2Cc2ccccc2)c1`, the inhibition was -13.6%.

Turning to `Cc1ccc2nc(-c3ccccn3)[nH]c2c1`, the inhibition is -33.9% [at 20 µM].

With `CC(C)Oc1cccc(C(=O)N/N=C/c2ccoc2)c1`, the inhibition was -11.1%.

Take `Cc1ccc(NC(=S)NCCCN2CCOCC2)cc1`: the inhibition is 6.6%.

Take `COCCn1c(SCC(=O)N2CCCC2)nnc1-c1ccco1`: the inhibition was 10.6%.

For the molecule `Fc1ccc2[nH]c3c(c2c1)CN(C(=S)NCc1ccccc1)CC3`, the inhibition is -9.6%.

Turning to `CC1(C)CC(=O)C(/C=N/c2ncccc2C(=O)O)=C(O)C1`, the inhibition was -24.7%.

`COc1cc(/C=C/c2ccc3c(Br)cc(Br)c(O)c3n2)ccc1O`: the inhibition is 57.8% (active).

In the case of `O=C(O)c1cc(Nc2cc(Cl)c3nonc3c2[N+](=O)[O-])ccc1O`, the inhibition is -28%.

For `COC(=O)c1cn(NC(=O)/C=C/c2cc(OC)ccc2OC)c(=O)c2ccccc12`, the inhibition is -8.8%.

As for `CC(=O)c1c(C)nn(CCC(=O)O)c1C`, the inhibition was 18.3%.

As for `Oc1ccc(/C=N/Nc2ccnc3cc(Cl)ccc23)c(O)c1`, the inhibition is 3.8%.

With `CC(=O)Nc1ccc(S(=O)(=O)NC2(C(F)(F)F)C(=O)Nc3c2c(=O)[nH]c(=O)n3Cc2ccco2)cc1` (stereo unspecified), the inhibition is 16.3%.

For `CN(C(=O)COC(=O)c1cc2c(s1)CCCCC2)C1CCS(=O)(=O)C1` (stereo unspecified), the inhibition is 31.3%.

Regarding `N=C1SCC(=O)N1c1nc(-c2ccccc2)cs1`, the inhibition was 23.4%.

As to `CCCc1nc2sc3c(=O)n(N)cnc3c2c2c1CCCC2`, the inhibition is -14.5%.

As to `CS(=O)(=O)NCCCCCCNS(C)(=O)=O`, the inhibition was -28.3%.
